Experimental findings from the supplement of paper PMC6555819 are described below.

Common to all, as to experiment: PBM binding z-score (relative to random genomic background probes); higher = stronger binding; sequences stand for … in GC…GCGATTGACAGCGTAGAATGAAGG
Experiment [1] deals with FXR:RXRa (NR concentration 270 nM, RXRa partner concentration 90 nM). An outline of the steps: (§1)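 Regression normalization was applied to scanned fluorescence from custom Agilent 4×180K protein-binding microarrays. Before scanning, arrays were incubated 1 h with ligand-free nuclear receptor dimers, and binding was detected with antibodies against each partner (one per run). Binding z-scores use the random background probes as reference.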

In experiment [2] the test system is LXRa:RXRa (NR concentration 270 nM, RXRa partner concentration 90 nM). An outline of the steps:
as §1

Experiment [3] has as its system LXRa homodimer (NR concentration 270 nM). An outline of the steps: as §1
Experiment [4] concerns LXRb:RXRa (NR concentration 270 nM, RXRa partner concentration 90 nM). An outline of the steps: as §1
The test system of experiment [5] is LXRb homodimer (NR concentration 270 nM). An outline of the steps:
as §1

The test system of experiment [6] is PPARa:RXRa (NR concentration 270 nM, RXRa partner concentration 90 nM). The gist of the method: as §1
Experiment [7] relates to PPARg:RXRa (NR concentration 180 nM, RXRa partner concentration 90 nM). The gist of the method:
as §1

Experiment [8] deals with PPARg:RXRa 270nM:90nM, anti-RXR (NR concentration 270 nM, RXRa partner concentration 90 nM). The gist of the method: as §1
In experiment [9] the test system is PPARg:RXRa 30nM:10nM, anti-RXR (NR concentration 30 nM, RXRa partner concentration 10 nM). An outline of the steps: as §1
The test system of experiment [10] is PPARg:RXRa 90nM:30nM, anti-RXR (NR concentration 90 nM, RXRa partner concentration 30 nM). The gist of the method:
as §1

For experiment [11], the system named is PPARg:RXRa DBDmut IVT, anti-RXR (DBD mutation: RXRa K156A/R161A, NR concentration 270 nM, RXRa partner concentration 90 nM). The gist of the method:
as §1

Experiment [12] concerns PPARg:RXRa IVT, anti-PPARg (NR concentration 270 nM, RXRa partner concentration 90 nM). The gist of the method: as §1
Experiment [13] deals with PPARg DBDmut:RXRa IVT, anti-PPARg (DBD mutation: PPARg1 K132A/R137A, NR concentration 270 nM, RXRa partner concentration 90 nM). The gist of the method: as §1
The test system of experiment [14] is PPARg DBDmut IVT, anti-PPARg (DBD mutation: PPARg1 K132A/R137A, NR concentration 270 nM). The gist of the method:
as §1

Experiment [15] relates to PPARg homodimer (NR concentration 180 nM). The gist of the method: as §1
Experiment [16] has as its system PXR:RXRa (NR concentration 270 nM, RXRa partner concentration 90 nM). The gist of the method:
as §1

In experiment [17] the test system is PXR homodimer (NR concentration 270 nM). An outline of the steps: as §1
Experiment [18] relates to RARa:RXR (NR concentration 270 nM, RXRa partner concentration 90 nM). The gist of the method: as §1
In experiment [19] the test system is RARa homodimer (NR concentration 270 nM). An outline of the steps:
as §1

Experiment [20] has as its system RARb:RXRa (NR concentration 270 nM, RXRa partner concentration 90 nM). An outline of the steps:
as §1

With CTGGAAAGGTCGTGCTCAGGTGAGTATACCAAAC, the PBM binding z-score in experiment [1] is 5.25; in experiment [2], 3.35; in experiment [3], -0.219; in experiment [4] it was 2.7; in experiment [5] it was -0.505; in [6] it was 4.7. Besides, the PBM binding z-score in experiment [7] worked out at 2.63; in [8] it was 3.81; in experiment [9], 1.04; in experiment [10], 2.24; in experiment [11], 0.634; in experiment [12], 1.35. Besides, the PBM binding z-score in [13] is -0.0196; in [14] it was 0.149; in [15], 1.33; in experiment [16], 3.07; in experiment [17] it was -0.203; in experiment [18], 4.31. For the same sequence, the PBM binding z-score in [19] is -0.374; in experiment [20], 3.59.

Take CTCGAACGGTCGGTTGAGGTGAGTATACGGATAA: the PBM binding z-score was 0.102 in [1]; -0.565 in [2]; -0.727 in experiment [3]; -0.59 in experiment [4]; -0.761 in experiment [5]; -0.3 in experiment [6]. Also, the PBM binding z-score in [7] is -0.199; in [8], -0.622; in experiment [9], -0.623; in [10], -0.601; in experiment [11], -0.509; in experiment [12] it was -0.343. Besides, the PBM binding z-score in [13] was -0.772; in experiment [14], -0.429; in [15] it was -1.41; in [16], -0.224; in [17], -0.776; in experiment [18], 0.779. For the same sequence, the PBM binding z-score in experiment [19] is -1.48; in [20], 0.604.

TCTTGTAGATTAGCAGGTTAAGAAAGCTGGCCAA: the PBM binding z-score in [1] was 0.383; in experiment [2], 0.641; in experiment [3] it was 0.135; in experiment [4], 0.57; in experiment [5], -0.424; in experiment [6] it was 0.897. Further, the PBM binding z-score in experiment [7] is -0.494; in experiment [8], 1.4; in experiment [9], 2.55; in experiment [10] it was 2.07; in [11], 1.76; in [12], 0.791. Also, the PBM binding z-score in [13] was -0.369; in experiment [14], -0.0447; in experiment [15] it was 0.0886; in experiment [16] it was 0.329; in [17] it was 0.0335; in experiment [18] it was 0.552. In addition, the results for the PBM binding z-score in experiment [19] and in [20] were 0.796 and 0.197, respectively.

Regarding CCGACTGGGGCATAAGGTTACCATTAGCCAGCCC, the PBM binding z-score in experiment [1] is 0.294; in experiment [2] it was 0.416; in [3] it was -0.399; in experiment [4], 0.617; in [5] it was -1.38; in [6] it was 1.85. The PBM binding z-score in experiment [7] came out at 2.02; in [8] it was 3.12; in [9], 0.689; in experiment [10] it was 2.57; in [11], 3.03; in experiment [12], 3.04. Also, the PBM binding z-score in experiment [13] was -1.02; in experiment [14], -1.9; in experiment [15] it was 0.694; in experiment [16], 0.105; in experiment [17], -0.286; in experiment [18], 1.35. Also, the PBM binding z-score in [19] is -0.407; in experiment [20], 1.61.

In the case of CCTATCAGGCCAGGGTCACTCAAGCATTTCGCTT, the PBM binding z-score was 2.19 in experiment [1]; 1.74 in [2]; -0.264 in experiment [3]; 2.23 in experiment [4]; -0.67 in experiment [5]; 3.33 in experiment [6]. For the same sequence, the PBM binding z-score in experiment [7] is 0.918; in [8], 1.93; in [9], -0.162; in experiment [10], 0.886; in [11], 0.0359; in experiment [12], 1.06. Further, the PBM binding z-score in experiment [13] was -1.33; in experiment [14], -0.669; in experiment [15], 1.28; in experiment [16], 2.59; in experiment [17], -0.206; in experiment [18] it was 3.5. For the same sequence, the PBM binding z-score turned out to be 0.157 in [19] and 2.74 in experiment [20].

Turning to GCTTGTAGATCAAGATTAAGAAAGACTAAGCTAA, the PBM binding z-score in [1] is -0.857; in [2], -0.792; in experiment [3], -0.561; in experiment [4] it was -0.525; in [5] it was -0.737; in experiment [6] it was -0.32. Moreover, the PBM binding z-score in experiment [7] is 0.226; in experiment [8], -0.333; in [9] it was -0.252; in [10] it was -0.334; in [11] it was 0.366; in experiment [12] it was -0.13. Besides, the PBM binding z-score was 0.0686 in experiment [13]; 0.0924 in [14]; -0.256 in [15]; -0.671 in experiment [16]; -0.582 in [17]; -0.252 in experiment [18]. Further, the PBM binding z-score is -0.194 in experiment [19] and -0.426 in experiment [20].

On to TCATATAGGTAATACAGGTGAAAATCGGCATCTA, for which the PBM binding z-score in [1] was 1.35; in [2] it was 1.37; in experiment [3], 0.422; in [4] it was 1.27; in [5], 0.421; in experiment [6], 2. For the same sequence, the PBM binding z-score in [7] came out at 1.78; in experiment [8], 2.58; in experiment [9], 4.1; in experiment [10] it was 3.43; in experiment [11] it was 3.9; in experiment [12], 3.09. Moreover, the PBM binding z-score in experiment [13] was found to be 1.52; in experiment [14] it was 1.47; in experiment [15], 1.22; in experiment [16], 0.9; in experiment [17], 0.486; in experiment [18], 1.46. The PBM binding z-score came to 1.89 in experiment [19] and 0.59 in experiment [20].
